Results: PubChem BioAssay (NCI)
About 83,000 compounds went through this panel and 20% of them were active in at least one assay; those are over-represented in the sample as a whole.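 Growth was measured after 48 h exposure to one concentration of compound in 96-well plates. Values under 10 count as active.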 A number with no mark means an inactive call. Activity calls are given as the source filed them.

Tested on: MDA-MB-468 breast
Experiment: NCI-60 one-dose screen, 48 h (100 = growth as untreated, 0 = no growth, -100 = all killed)
Details: 10 µM unless noted

**Q.** For `Cc1ccc(C(c2c(O)c3cc(Br)ccc3[nH]c2=O)c2c(O)c3cc(Br)ccc3[nH]c2=O)cc1`, which growth is on record?
**A.** 94.7%

**Q.** `c1ccc([P+](c2ccccc2)(c2ccccc2)c2ccc3c4ccc([P+](c5ccccc5)(c5ccccc5)c5ccccc5)c5cccc(c6cccc2c63)c54)cc1` was tested. Which growth did it give?
**A.** -10.9% (active)

**Q.** Which growth does the source give for `CN(C)c1ccc(/C=C/C(=O)c2ccccc2)cc1` here?
**A.** 90.3%

**Q.** `N#Cc1c(-c2ccc(Cl)cc2)nc(NN=Cc2cccc(O)c2)nc1N1CCOCC1` was tested. Which growth did it give?
**A.** 87.4%

**Q.** With `Nc1c(C(=O)Nc2ccccc2)sc2nc3c(cc12)CCC3` as the compound, how does the growth read?
**A.** 49.7%

**Q.** With `COC(=O)c1nc(-c2ccccc2)oc1S(=O)(=O)NCC(c1ccc(Cl)cc1)N1CCCCC1` (stereo not given) as the compound, how does the growth read?
**A.** 37%

**Q.** `Cc1ccc(NC(=O)Nc2nc3ccc([N+](=O)[O-])cc3s2)cc1` was tested. Which growth did it give?
**A.** -15.6% (active)

**Q.** With `COc1ccc(/C=C(\C(=O)NCc2cccnc2)S(=O)(=O)c2ccccc2)cc1OC` as the compound, how does the growth read?
**A.** 1.86% (active)

**Q.** How did the growth turn out when `N=C(N)N=Nc1ccc(NN=C(N)N)c2ccccc12` was run?
**A.** -27.2% (active)

**Q.** Which growth does the source give for `COc1ccc2nccc(Cl)c2c1` here?
**A.** 100%

**Q.** For `c1csc(-c2cc(-c3cc(-c4cccs4)[nH]n3)n[nH]2)c1`, which growth is on record?
**A.** 77.3%

**Q.** How did the growth turn out when `Nc1nc(=O)c2ccccc2s1` was run?
**A.** 109%

**Q.** Which growth does the source give for `O=S(=O)(O)c1ccc(O)c(C2CCCCC2)c1` here?
**A.** 103%

**Q.** `CSc1ncccc1C(=O)OCC(=O)Nc1oc(C)c2c(C)n[nH]c(=O)c12` was tested. Which growth did it give?
**A.** 98%

**Q.** For `O=S(=O)(Nc1ccc(Cl)cc1Cl)c1ccc(-c2cnc(C3CC3)o2)cc1`, which growth is on record?
**A.** -34.2% (active)

**Q.** For `CO[C@H](C(=O)[C@@H](O)[C@@H](C)O)[C@@H]1Cc2cc3cc(O[C@H]4C[C@@H](O[C@H]5C[C@@H](O)[C@H](O)C(C)O5)[C@H](O)C(C)O4)c(C)c(O)c3c(O)c2C(=O)[C@H]1O[C@H]1C[C@@H](O[C@H]2C[C@@H](O[C@H]3C[C@](C)(O)C(=O)C(C)O3)[C@@H](O)C(C)O2)[C@H](O)C(C)O1` (stereo not given in full), which growth is on record?
**A.** -46.7% (active)

**Q.** For `N#Cc1c(-c2ccc(Br)cc2)nc2c(N=Nc3ccc(S(N)(=O)=O)cc3)c(N)nn2c1N`, which growth is on record?
**A.** 23.6%

**Q.** How did the growth turn out when `Nc1nc2c([nH]1)c1[nH]c3ccccc3c1c1[nH]c3ccccc3c21` was run?
**A.** -57.2% (active)

**Q.** How did the growth turn out when `Oc1ccc(CCC2CCNc3ccccc32)cc1` (stereo not given) was run?
**A.** 46.8%

**Q.** How did the growth turn out when `Cn1ccc2c3c(ccc21)CC3=O` was run?
**A.** 106%

**Q.** With `CCCCNc1ccc(-c2ccc(NCCCC)cc2)cc1` as the compound, how does the growth read?
**A.** 29.9%

**Q.** How did the growth turn out when `COc1ccc(/C=C/C(=O)c2ccc(Nc3ncnc4ccccc34)cc2)cc1OC` was run?
**A.** 60.7%

**Q.** Which growth does the source give for `COc1cc(C2C3=C(COC3=O)N(CCO)c3cc4c(cc32)OCO4)cc(OC)c1O` (stereo not given) here?
**A.** -35.5% (active)

**Q.** Which growth does the source give for `c1ccc(CN2C(c3ccccc3)=Nc3ccccc3C2c2c[nH]c3ccccc23)cc1` (stereo not given) here?
**A.** 12.4%

**Q.** How did the growth turn out when `N=c1n(Cc2ccccc2)c(N)cc(=O)n1Cc1ccccc1` was run?
**A.** 83.3%

**Q.** `OC(Cc1cc(CC(O)(C(F)(F)F)C(F)(F)F)nc(CC(O)(C(F)(F)F)C(F)(F)F)c1)(C(F)(F)F)C(F)(F)F` was tested. Which growth did it give?
**A.** -37% (active)

**Q.** For `COc1cc(-c2nc3occn3c2-c2ccnc(NCCNS(=O)(=O)c3ccc(Cl)cc3)n2)ccc1F`, which growth is on record?
**A.** 63.1%

**Q.** `COc1ccc(Cn2cc3c(c2-c2ccc(O)cc2)CCc2cnoc2-3)cc1` was tested. Which growth did it give?
**A.** -3.26% (active)

**Q.** Which growth does the source give for `O=c1cc(-c2ccccc2)[nH]n1-c1nc2ccccc2[nH]1` here?
**A.** 66.2%

**Q.** How did the growth turn out when `O=C1c2ccccc2C(=O)c2c1oc1ccc3ccccc3c21` was run?
**A.** -10.4% (active)

**Q.** With `COC(=O)[C@]12CC[C@@H](C)[C@H](C)[C@@H]1C1=CC[C@@H]3[C@@]4(C)C(c5ncon5)=C[C@@](C)(CO)C4=CC[C@@]3(C)[C@]1(C)CC2` as the compound, how does the growth read?
**A.** -28.9% (active)

**Q.** How did the growth turn out when `Cc1nc(Nc2cccnc2)sc1C(=O)/C=C/c1ccc(F)cc1` was run?
**A.** 26.7%

**Q.** How did the growth turn out when `COc1cc(-c2nc(SC(C)C)nc(Nc3ccccc3C)c2C#N)cc(OC)c1OC` was run?
**A.** 111%

**Q.** Which growth does the source give for `COc1ccc(C(=O)C(=O)c2ccccc2)cc1` here?
**A.** 101%

**Q.** `O=[N+]([O-])c1cc(S(=O)(=O)Oc2ccccc2)ccc1Cl` was tested. Which growth did it give?
**A.** -78.1% (active)

**Q.** For `CN(CCC(=O)c1ccccc1)CCC(=O)c1ccccc1`, which growth is on record?
**A.** 73.4%

**Q.** For `COc1ccc(Cn2cc3c(c2-c2cc(OC)c(OC)c(OC)c2)CCc2c(CN4CCOCC4)noc2-3)cc1`, which growth is on record?
**A.** 45.5%

**Q.** How did the growth turn out when `CN1CCN(Cc2ccc(NC(=O)c3cncc(C#Cc4cnc5ccc(NC6CCOCC6)nn45)c3)cc2C(F)(F)F)CC1` was run?
**A.** -88.5% (active)

**Q.** For `O=C(O)c1cccc2c1-c1ccc(Cl)cc1C2`, which growth is on record?
**A.** 108%

**Q.** With `C=C1C(=O)O[C@@H]2/C=C(/C)C3=CC(=O)[C@@](C)(C[C@H](OC(=O)/C(C)=C\C)[C@@H]12)O3` as the compound, how does the growth read?
**A.** -43.6% (active)
